High-throughput results from PubChem BioAssay.
Efflux pump inh: inhibitors of Candida efflux pumps in yeast, primary screen, S. cerevisiae, Nile Red, multiplex; 330,000 compounds, 0.44% hits; S. cerevisiae Candida pump triplex; inhibition, % at 10 µM;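 active means plate passing quality check with inhibition over a set limit, or well fluorescence over plate mean plus 4 SD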;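 further: Nile Red retained in pooled yeast measured as flow cytometry median fluorescence; higher means more Nile Red kept so more efflux inhibition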
A1 inh: caspase 3/7 activation in MEF A1-2A-BIM cells, primary screen, A1 inhibitor project, cell-based, luminescence, HTS; Caspase-Glo 3/7 luminescence, 3 h; percent of clofoctol response, vehicle zero; caspase activation, % (test concentration not listed); 330,000 compounds, 0.066% hits; AID 2462, 2010;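 active means over half of replicate activation scores above 10%, or exactly half above 10 with the replicate mean above 10; inconclusive means replicate mean below 10 yet half the replicates above 10; inactive means over half of replicates below 10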
Mot1-301 SUMO: yeast Mot1-301 growth rescue at high temperature, primary screen, SUMOylation pathway inhibitor project, S. cerevisiae, ATP luminescence, 38.5C. growth rescue, % at 18.8 µM. S. cerevisiae Mot1-301 growth rescue; percent above DMSO median, 100 means doubled. 320,000 compounds, 1% hits;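 active means every valid replicate shows activation above 250% relative to neutral control wells; inactive means the rest, any valid replicate at or below 250%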
ALR H2O2 inh: inhibitors of human ALR sulfhydryl oxidase, primary screen, biochemical, H2O2 detection, HRP-luminol luminescence, single point; AID 485317, 2010; purified ALR, DTT oxidation; 290,000 compounds, 3.8% hits; inhibition, % (concentration not given with the values); FAD-linked sulfhydryl oxidase ALR (Homo sapiens), P55789;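 active means mean replicate inhibition above about 79%, with every replicate also reaching it, limit read from the data; inconclusive means only one of the two criteria met; inactive means mean below limit and not every replicate reaching it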
Target sequence (P55789 whole entry, looked up): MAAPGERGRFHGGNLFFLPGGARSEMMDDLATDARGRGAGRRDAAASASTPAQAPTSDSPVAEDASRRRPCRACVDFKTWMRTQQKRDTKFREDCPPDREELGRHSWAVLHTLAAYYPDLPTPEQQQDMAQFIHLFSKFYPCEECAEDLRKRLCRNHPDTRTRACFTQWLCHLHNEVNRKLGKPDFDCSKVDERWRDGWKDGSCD
AHR activator: AHR activators, primary screen, cell-based, luminescence, luciferase reporter, human; AHR-responsive luciferase reporter cells; Aryl hydrocarbon receptor (Homo sapiens), P35869; AID 2796, 2010; activation, % at 5 µM; 320,000 compounds, 2.5% hits; in the data active means activation above about 47%
VLA-4 inh: inhibition in human VLA-4 binding assay, primary screen, VLA-4 allosteric modulator project, MLPCN library, flow cytometry, VLA-4 expressing cells; Integrin alpha-4 (Homo sapiens), P13612; 330,000 compounds, 0.2% hits; ligand binding flow cytometry; inhibition, % (about 7 µM as worked out from the volumes in the protocol); AID 2557, 2010; in the data active means inhibition above about 50%
Yeast Mot1 SUMO: growth restoration of Mot1-301 yeast on galactose, dose response, SUMO pathway inhibitor project, whole organism, S. cerevisiae, ATP luminescence, cherry-picked samples; growth activity, percent, % at 42 µM; AID 493004, 2010; 2,300 tested, under 10 active; shares compounds with Mot1-301 SUMO; S. cerevisiae Mot1-301 galactose growth, 24 h; -100 = growth of slx-deleted rescue strain;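 active means Signal drops as the depositor expects, and the fitted half-maximal dose is no more than ten times the top valid tested dose; inconclusive means Poor fit, or a flat curve whose signal drops by 30% to 70%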;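 further: more negative values mean stronger growth rescue toward the control strain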
Hits are given with their value; . = inactive; ? = inconclusive; / = no result shown; + = active, no number. The list is not random: actives were taken first. Their share in the collection is about 7.2%.

SMILES	Efflux pump inh	A1 inh	Mot1-301 SUMO	ALR H2O2 inh	AHR activator	VLA-4 inh	Yeast Mot1 SUMO
CCNCc1nc2cc(Cl)ccc2c(=O)[nH]1	.	.	831	.	.	.	.
COc1cccc(NC(=O)Cn2nnc(C(=O)Nc3ccccc3)c2N)c1	.	.	.	.	.	.	/
N/C(=N\OC(=O)c1ccccc1Cl)c1cccc([N+](=O)[O-])c1	.	.	.	.	.	.	/
O=C(NCc1ccccn1)C1CC(c2ccc(Cl)c(Cl)c2)=NO1 (stereo not given)	.	.	+	.	.	.	.
CCOC(=O)c1oc2ccc(/C=N/O)c(Cl)c2c1C	.	.	.	.	.	.	/
CC(C)c1ccc(/C=N/NC(=O)CCNC(=O)c2ccccc2)cc1	.	.	.	.	.	.	/
COc1ccccc1N(C)S(=O)(=O)c1ccc(Cl)c(C(=O)OCc2c(C)noc2C)c1	.	.	.	.	.	.	/
CCCOc1cccc(C(=O)NC(=S)Nc2ccccc2)c1	.	.	.	.	.	.	/
Cc1[nH]c2ccccc2c1/C=N/n1cnnc1	.	.	.	.	.	.	/
CCn1c(SCC(=O)Nc2nc(-c3ccccc3)cs2)nnc1-c1ccccc1	.	.	569.8	.	.	.	.
COC(=O)c1sccc1NC(=O)c1c(C)noc1C	.	.	.	.	.	.	/
Cc1cc(S(=O)(=O)NCc2ccccc2)ccc1OCC(=O)Nc1cccc([N+](=O)[O-])c1	.	.	.	.	.	.	/
CN(C)/C=N/NC(=O)c1ccccc1	.	.	921.0	.	.	.	.
COc1ccc(NC(=O)c2ccc(S(=O)(=O)N(C)c3ccccc3)cc2)cn1	.	.	+	/	.	.	.
O=C(COC(=O)/C=C/c1ccccc1[N+](=O)[O-])Nc1ccc2[nH]c(=O)[nH]c2c1	.	.	.	/	.	.	/
CCc1nnc(NC(=O)CSc2ccc(-c3ccc(-n4cccn4)cc3)nn2)s1	.	.	781.3	.	.	.	.
CC1CCN(CCCCOc2cccc(Br)c2)CC1	.	.	373	.	.	.	.
Cc1ccc(S(=O)(=O)Oc2ccc(/C=C3\N=C(c4cccc(C)c4)OC3=O)cc2)cc1	.	.	+	.	.	.	.
CCN(CC(=O)Nc1ccccc1C(F)(F)F)C(=O)c1ccc2[nH]c3c(c2c1)CC(C)CC3 (stereo not given)	.	.	.	.	.	.	/
COC(=O)c1cc(NC(=O)C2CC(=O)NC(=NCc3ccc(OC)cc3)S2)cc(C(=O)OC)c1 (stereo not given)	.	.	.	.	.	.	/
COc1ccc2c(c1)c1ccccc1n2C	.	.	.	/	.	.	/
O=C(Nc1ccc(OCC(F)(F)C(F)F)c(C(F)(F)F)c1)c1ccccc1O	.	?	.	.	.	.	/
C[C@H](CCC(=O)O)[C@H]1CC[C@H]2[C@@H]3[C@H](O)C[C@@H]4C[C@H](O)CC[C@]4(C)[C@H]3CC[C@]12C	.	.	.	/	.	.	/
CN(C(=O)c1ccc(NC(=O)Cc2ccc([N+](=O)[O-])cc2)cc1)C1CC1	.	.	.	.	.	.	/
Cc1ccc(N(CC(=O)NCCc2ccc(Cl)cc2)S(=O)(=O)c2c(C)noc2C)cc1	.	.	510	.	.	.	.
SMILES	Efflux pump inh	A1 inh	Mot1-301 SUMO	ALR H2O2 inh	AHR activator	VLA-4 inh	Yeast Mot1 SUMO
COC(=O)CCC(=O)OC1(C)C(=O)C2=CN(CCc3c[nH]c4ccccc34)C(c3ccc(OC)cc3)=CC2=C(Br)C1=O (stereo not given)	.	.	419	.	.	.	.
O=C(CCc1ccccc1)NCc1ccc2c(c1)OCO2	.	.	.	.	.	.	/
Cc1sc2nc(N)sc2c1C	.	.	+	.	.	.	.
CSc1nc(O)c(N=Nc2ccc(F)cc2F)c(=O)[nH]1	.	.	.	/	.	.	/
NC1=NC2(CCCC2)N=C(Nc2ccccc2)N1	.	.	722.4	/	.	.	.
Cc1ccc(SCCNC(=O)c2ccccc2)cc1	.	.	.	.	.	.	/
CC1(C)CC(=O)C=C(OC(=O)c2ccc(Cl)cc2)C1	.	.	470	98	.	.	.
Cc1cc(C)n(C(=O)c2ccccc2[N+](=O)[O-])n1	.	.	438	.	.	.	.
CCOC(=O)N1CCN(CC(O)COc2ccccc2C(C)C)CC1 (stereo not given)	.	.	.	.	.	.	/
O=c1cnc2cc([N+](=O)[O-])ccc2[nH]1	.	.	848	.	.	.	.
COc1ccc(Cl)cc1NC(=O)C1CCCN(c2cc(C)nc3ncnn23)C1 (stereo not given)	.	.	733	.	.	.	.
O=C(CSc1nc2ncccc2[nH]1)NC1CCCCC1	.	.	929	.	.	.	.
CC(/C=C/c1ccccc1)=N\Nc1nc(-c2ccccc2)cs1	.	.	.	.	.	.	/
COc1ccc(OC)c(NC(=O)CN(C)S(=O)(=O)c2ccc(Cl)cc2)c1	.	.	415	.	.	.	.
COC(=O)c1ccc2c(c1)N(Cc1nc(-c3ccc(Cl)cc3)oc1C)C(=O)C1CCCN21 (stereo not given)	.	.	.	/	.	.	/
Cc1ccccc1C(=O)NNC(=S)Nc1cccc(C(F)(F)F)c1	.	.	404.7	/	.	.	.
CC(=O)Nc1ccc(S(C)(=O)=O)c(C)c1	.	.	.	.	.	.	/
Cc1ccc(S(=O)(=O)NCC(=O)OCC(=O)c2ccc(Br)s2)cc1	.	.	747	.	.	.	.
Cn1c(=O)[nH]c(=O)c2c1nc1n2CCN1Cc1ccccc1	.	?	.	.	.	.	/
COc1cc2c(=O)n(CCC(=O)NCC3CCCO3)c(=O)n(CC(=O)Nc3ccccc3C)c2cc1OC (stereo not given)	.	.	444.2	.	.	.	.
